Experimental data reported in the supplement of paper PMC6555819.

What follows are sequences tested on RXRa DBDmut IVT, anti-RXR (DBD mutation: RXRa K156A/R161A, NR concentration 90 nM) (assay: PBM binding z-score (relative to random genomic background probes); higher = stronger binding; sequences stand for … in GC…GCGATTGACAGCGTAGAATGAAGG).
Procedure, shortened: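 Custom Agilent 4×180K protein-binding microarrays carried double-stranded probes. Their 34-nt variable regions held direct-repeat seeds, single-nucleotide variants, half-site ablations and random human genomic background sequences. Arrays were incubated 1 h with ligand-free nuclear receptor dimers in PBS pH 7.4, 2% milk, 0.02% Triton X-100, 1 mM DTT, 0.2 mg/mL BSA and 0.4 mg/ml salmon testes DNA. Antibodies against each partner (one per run) detected binding, and scanned fluorescence was regression-normalized. Binding z-scores use random background probes as reference.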

Sequence | PBM binding z-score
CCGACAGGGGCAAAGGTTACCATACTCAGTACGA | 1.26
CGTCAAAGTTCAAGATAACGTAACAGAAAGCAGC | 4.52
CTCGAAAGGTCGGTTGAGGTGAGTGTACGGATAA | 0.363
GCAGACAGGTGAAACGCAGGTAACGCAGGGTGGC | -0.945
AGAATGAGGTTACCAAAGATCACGGAAACGCTTG | 1.17
CGAACTAGGTCCTCCAGGACAGTGAATACATTGA | 0.211
TCTTGTAGATCAAGCAGCTTAAGAAAGCCTGAGT | 0.402
TCTAGCAGGGCAGAGGGTCACTCAAGAGGTACGG | -0.00739
GCTTGTAGATCAAGGTTGAGAAAGACTAAGCTAA | 0.0122
AGTCAAAGTTCCGGACGAGGTAACGTAAAGCACG | -0.303
CCTTACGGGTCACTCCAGGGTATAGCATCGGAGT | 0.964
ACTACTAGTTGAGACGAGGGCAACCGATAGGTTG | 0.00344
GCTGCTAGGTCAGGGTGGTCAGCTAACGGGTACG | 0.223
GCTGTTAGTTGAAAGGGCAACCGAATGATTCTCG | 0.773
TGAATGAGGTTAAACATCAGGGAACGTGGCGTCG | 1.35
TCGAGTAGGTTAGTGGCATTCAGAATGGCGTCGA | 0.0324
CCAACTGGGGCAAGGTTACCATAACGCACAGCCA | -0.0848
TAGCCTAGGTCATGCGGGCCAGGATAGTGTCGGC | 0.23
GCTGCTAGGTCTACTGATGGTCAGCTAAAGCTCG | 0.147
ACAGACAGGAGAGTGAAGGTAACTCAGCTGGACG | -0.483

Sequence | PBM binding z-score
GATACAGGGTCATGGCCAGAGTACGCGTATTGAT | 2.44
GCTAGTTGGTCAGCAAAAGGTCACACACCGGTCG | -0.0302
ATCGAAAGGTCGAGGTGAGTAGAGAGAAAGGGAA | 0.806
AGAGTGAGGTTAAGATCAGGGAAACAGAATACAT | 0.869
ATCGAAAGGTCGAAGGTGAGTATGCCCACCCGAA | 1.32
TCTGCTAGGTAAGTTGGTCAGCTAACGAGCTGCC | 0.107
CGAATGAGGGCATGAGTTGATAGCAAATGCCGAT | 2.3
CCTAGCAGGCCAATCTGGGTCACTCTAGGCTTGA | 0.254
TCTTGTAGATCTAGCAGGTTAAGAAAGCCTGAGT | 0.705
TCTGATAGGTCAGTTGGTCAGCTAACGAGCTGCC | 1.1
ACTAGCAGGCCAAGTTTGGGGCACTCAAACAAAG | -0.0962
TCTATTAGTTGATTAGCGCAACCGAAACAGCGGA | 1.29
TCATATAGGTAAAAGGTGAAAATCGGTGTGGTAA | 1.69
CCTTACGGGTCACTGACAGGTTATAGGATTTGGA | 1.67
TCATATCGGTAAAGGTGAAAGTCGAACGATATGA | 0.447
CCTAGCAGGCCAGGGTCCCTCAAGCATTTCGCTT | -1.15
TCGGCTAGGTCAACGATGGTCAGCTAATCTGCTA | 0.991
TTACCAACGTGAAAGGTCGTTGATGCACGCCTTG | 0.467
ACAGAGAGGTGATGAAGGTAACTCAGGCTATCAT | -0.266
ACTTACGGGTCAACGAGGTTATAGCGCGCGTATA | 2.92
